HPGD inh – HPGD (human) dehydrogenase inhibition; P15428; purified HPGD, NADH fluorescence kinetic, PGE2 substrate; Potency, µM, actives largely listed as inhibitors; actives 4.3% (n = 150,000); AID 894
Target sequence (P15428 whole entry, looked up): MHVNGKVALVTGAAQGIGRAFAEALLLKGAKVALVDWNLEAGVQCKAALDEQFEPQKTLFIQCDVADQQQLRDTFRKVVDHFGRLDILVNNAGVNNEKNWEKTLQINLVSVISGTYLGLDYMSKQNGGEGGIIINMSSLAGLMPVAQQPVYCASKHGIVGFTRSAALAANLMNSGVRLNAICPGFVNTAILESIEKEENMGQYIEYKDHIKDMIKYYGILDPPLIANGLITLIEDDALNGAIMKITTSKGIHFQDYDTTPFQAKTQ
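NADH formation kinetics: reaction with 30 uM PGE2 and 1 mM NAD+ (final), 20 nM enzyme, Tris-HCl pH 8 with Tween 20, after 15 min compound preincubation at room temperature. Fluorescence change, last versus first of five reads.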
PNC assembly inh – inhibitors of perinucleolar compartment assembly; PC3M PTB-GFP, PNC prevalence imaging, 16 h; stronger effect = lower value; activity change (PNC), negative = inhibition, % at 10 µM; actives 3.1% (n = 140,000); AID 2417;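 active = readout at or below -70, meaning at least 70% loss of cells showing the perinucleolar compartment, a nuclear body marking cancer cells; inconclusive = readout between -30 and a set limit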
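PC3M cells stably expressing PTB-GFP, 750–1000 cells/well, treated 16 h at 37 °C with compound (23 nl of library stock), in duplicate. After paraformaldehyde fixation and Hoechst stain, imaged at 20x; PNC prevalence scored by image analysis.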
ALDH1A1 inh – ALDH1A1 (human) enzyme inhibition | P00352 | Purified ALDH1A1, NADH fluorescence, propionaldehyde substrate | AID 1030 | actives 7.3% (n = 220,000) | Potency, µM (doses to about 75.3 µM), actives largely listed as inhibitors
Each line names hits and unclear results; the compound was inactive in the other large screens. Sampled rows, rich in hits. Any-hit rate of the full collection: about 11%. Unless noted, calls follow the shape of the dose curve; as a rule, active = well fitted inhibition curve with a large enough effect (not every such curve was filed as active); inconclusive = small, poorly fitted or top-dose-only effect, or another doubt; inactive = no such curve, though single readings can be large or run the other way.

NC(=O)c1c(NC(=O)CCCn2cnc([N+](=O)[O-])n2)sc2c1CCCC2	ALDH1A1 inh 1.58µM (no result: HPGD inh, PNC assembly inh)
CCOc1ccc(NC(=O)COc2ccc(OC)cc2)cc1	none (no result: HPGD inh, PNC assembly inh)
c1ccc(C(c2ccccc2)N2CCC3(CCNCC3)CC2)cc1	none (no result: PNC assembly inh)
COc1cc(/C=C/C(=O)N2CCC=CC2=O)cc(OC)c1OC	ALDH1A1 inh 10µM (no result: PNC assembly inh)
O=C(COC(=O)c1ccc(S(=O)(=O)N2CCCC2)cc1)NCc1ccc(F)cc1	none
O=C(COC(=O)c1ccc(Br)cc1)NCCC1=CCCCC1	none (no result: HPGD inh, PNC assembly inh)
[O-]/[N+](=C\c1ccc(F)cc1)c1ccccc1	ALDH1A1 inh 20µM
CCNC(=S)Nc1ccc(Cl)cc1	none
COc1cccc(C2C3=C(N=C4SCC(=O)N42)c2ccccc2CC3)c1OC (stereo not given)	ALDH1A1 inh inconclusive
S=C(NCc1cccc(Cl)c1)NC1CCCCC1	PNC assembly inh -109.0
COc1ccc(C2C(C(=O)NCc3ccco3)CCC(=O)N2c2ccc(OC)cc2)cc1 (stereo not given)	ALDH1A1 inh 11.2µM
Cc1ccc(-c2noc(=O)n2CC(=O)c2ccc(Cl)cc2)cc1	none (no result: HPGD inh, PNC assembly inh)
COc1ccc(CN2C(=O)C3C4C=CC(C4)C3C2=O)cc1 (stereo not given)	PNC assembly inh inconclusive
N[C@@H](Cc1ccccc1)c1nnc(SCc2ccccc2Cl)o1	HPGD inh 28µM, ALDH1A1 inh inconclusive
COCCN1C(=O)N[C@@H](c2cccc(C(F)(F)F)c2)C(C(C)=O)=C1C	none (no result: PNC assembly inh)
Cc1ccc(N(Cc2cc(=O)[nH]c3ccccc23)C(=O)c2ccco2)cc1	PNC assembly inh inconclusive, ALDH1A1 inh inconclusive
Cc1noc(C)c1C(=O)N1CCC2(CCCN(c3ccccc3)C2)CC1	none (no result: PNC assembly inh)
NS(=O)(=O)c1ccc(NC(=O)CN2C(=O)C3C4C=CC(C4)C3C2=O)cc1 (stereo not given)	none (no result: HPGD inh, PNC assembly inh)
CN(C)S(=O)(=O)c1ccc(S(=O)(=O)N(CC(=O)Nc2ccccc2)CC2CCCO2)cc1 (stereo not given)	ALDH1A1 inh inconclusive
COc1ccc(C(=O)O)cc1S(=O)(=O)Nc1ccc(C)cc1	none (no result: HPGD inh, PNC assembly inh)
O=C(Nc1ccc(S(=O)(=O)N2CCCCC2)cc1)C1CCCN(C(=O)c2ccc(Cl)cc2)C1 (stereo not given)	HPGD inh inconclusive
CC(C)C(=O)NC(=S)Nc1ccc(S(=O)(=O)N(C)Cc2ccccc2)cc1	PNC assembly inh inconclusive, ALDH1A1 inh inconclusive
O=C(Cc1ccc(Cl)c(Cl)c1)Nc1cccc(S(=O)(=O)N2CCOCC2)c1	none (no result: HPGD inh, PNC assembly inh)
CC(C)(C)c1cc(N)on1	none
COc1ccc(CN(C(=O)c2snc(C(N)=O)c2N)C(C(=O)NC(C)(C)C)c2ccco2)cc1 (stereo not given)	PNC assembly inh -101, ALDH1A1 inh inconclusive
CC(C)C(C(=O)OCC(=O)c1ccc2c(c1)NC(=O)CO2)N1C(=O)c2ccccc2C1=O (stereo not given)	none
COc1ccc(CCN2C(=O)NC(NS(=O)(=O)c3ccc(N)cc3)(C(F)(F)F)C2=O)cc1OC (stereo not given)	none
O=C(NC(=S)Nc1nc2c(ccc3ccccc32)s1)c1cccs1	ALDH1A1 inh inconclusive
COCCOC(=O)C1=C(C)NC(=S)NC1/C=C/c1ccccc1 (stereo not given)	ALDH1A1 inh 0.79µM
O=C(NCc1n[nH]c(=S)n1-c1ccc(F)cc1)c1ccc(S(=O)(=O)N2CCCC2)cc1	PNC assembly inh inconclusive, ALDH1A1 inh 15.8µM
O=C(NC1CCCc2ccccc21)C1CCN(S(=O)(=O)c2ccccc2F)CC1 (stereo not given)	ALDH1A1 inh inconclusive
Cc1ccc(NC(=O)CCCCCCCCCCC2COCCO2)c(C)c1 (stereo not given)	none
O=C1N/C(=C/c2cccn2-c2ccc(F)cc2)C(=O)N1Cc1ccccc1F	ALDH1A1 inh inconclusive
O=C(Nc1ccc(Nc2ccccc2)cc1)C1CC1	none
O=C(NC1CCCCC1)C1CCCN(c2nnnn2-c2ccccc2)C1 (stereo not given)	ALDH1A1 inh 10µM
COC(=O)CCC(=O)OC1(C)C(=O)C=C2C=C(CCCNC(=O)OC(C)(C)C)OC=C2C1=O (stereo not given)	none (no result: PNC assembly inh)
COc1ccc(OC)c(-c2cc(C3CCN(c4ncccc4[N+](=O)[O-])CC3)[nH]n2)c1	HPGD inh 14µM, ALDH1A1 inh inconclusive
O=C(NCCCn1ccnc1)c1cc(-c2ccc3c(c2)OCO3)on1	PNC assembly inh -91
COc1ccc(CCNC(=O)CCNS(=O)(=O)c2cccc(Cl)c2)cc1OC	none (no result: HPGD inh, PNC assembly inh)
O=C(CSc1ccc(-c2cccnc2)nn1)N1CCCCCC1	none (no result: HPGD inh, PNC assembly inh)
CN(C)S(=O)(=O)c1ccc(NC(=O)C2CCCN(C(=O)c3ccc(Cl)cc3)C2)cc1 (stereo not given)	ALDH1A1 inh 13µM
NCCOc1ccccn1	none (no result: PNC assembly inh)
CCCCNc1oc(-c2cccs2)nc1S(=O)(=O)c1ccccc1	HPGD inh inconclusive, ALDH1A1 inh inconclusive
COc1ccc(COc2ccccc2C(=O)NCc2ccccc2)cc1F	HPGD inh 16µM, ALDH1A1 inh inconclusive
CC12C=C(/C=C/c3ccccc3)C(C)(C1)C(c1ccccc1)CC2=O (stereo not given)	none (no result: HPGD inh, PNC assembly inh)
CCN(CC)S(=O)(=O)c1cccc(NC(=O)COC(=O)CCC(=O)c2ccc(F)cc2)c1	PNC assembly inh -82.1
Cc1ccc(-n2c([S-])c(C(=O)NC(C)c3ccccc3)[n+]3ccccc23)cc1 (stereo not given)	ALDH1A1 inh 3.16µM (no result: HPGD inh, PNC assembly inh)
COC(=O)c1cn(C)c2ccc(S(=O)(=O)N3CCOCC3)cc2c1=O	none (no result: HPGD inh, PNC assembly inh)
Cc1cc(NC(=O)CSc2ncnc3c2cnn3-c2cccc(Cl)c2)no1	none (no result: HPGD inh, PNC assembly inh)
Cc1ccc(CSc2nc3ccncc3n2CC(=O)Nc2cc(C)cc(C)c2)cc1	none
COc1ccc(N=Cc2c(O)c3ccccc3oc2=O)cc1	none
Clc1ccc(Cl)c(Cl)c1Cl	none (no result: PNC assembly inh)
COc1cc(O)c2c(=O)c(O)c(-c3ccc(O)c(O)c3)oc2c1	none (no result: PNC assembly inh)
Cc1c(C(=O)NCCSCc2cccc(C(F)(F)F)c2)cnn1-c1ccc(F)cc1	none (no result: HPGD inh, PNC assembly inh)
S=C(NCCc1ccccc1)NCCc1ccccc1	none
CC(C)N1C(=O)CCC1C(=O)NCc1cccs1 (stereo not given)	none (no result: HPGD inh, PNC assembly inh)
Cc1cc(C(=O)CSc2nc3ccccc3[nH]2)c(C)n1CC1CCCO1 (stereo not given)	HPGD inh 15.8µM, ALDH1A1 inh inconclusive
Cc1nn(CCc2nn[nH]n2)c2nc(C(F)(F)F)cc(C(F)(F)F)c12	HPGD inh inconclusive, PNC assembly inh -84.4, ALDH1A1 inh inconclusive
CS(=O)(=O)N(CC(=O)NCc1ccco1)c1ccc(OCc2ccccc2)cc1	ALDH1A1 inh 18.9µM (no result: HPGD inh, PNC assembly inh)
CCOC(=O)C1CCCN(C(=O)Cc2ccc(C)cc2)C1 (stereo not given)	PNC assembly inh inconclusive
O=C1NC(=S)SC1=C1CCCCCC1	HPGD inh 11µM, ALDH1A1 inh 7.1µM
CCOC(=O)c1c(NC(=S)Nc2ccc(C)cc2)sc2c1CCC2	none
O=C(Nc1cccc(F)c1)c1ccc(-c2ccccc2C(F)(F)F)o1	ALDH1A1 inh inconclusive
O=C1c2ccccc2CN1CCNC(=S)NC1CCCCC1	none (no result: HPGD inh, PNC assembly inh)
CC1CN(c2ccc(Oc3ccccc3)cc2)c2nc3c(c(=O)[nH]c(=O)n3C)n2C1 (stereo not given)	HPGD inh 35.5µM
CCN(CC)C(=O)c1cc(-c2ccccc2OC)on1	HPGD inh inconclusive, ALDH1A1 inh 14µM
Cn1cccc1C(=O)N1CCC2(CCN(C(=O)Nc3cccc(C#N)c3)CC2)CC1	none (no result: PNC assembly inh)

Screening results as filed in PubChem.
